The source of these data is the supplement of paper PMC9135407.

In this assay the test system is primary human hepatic stellate cells (donor 1). Description: scaled lipid accumulation score (0 = DMSO-like, 1 = nortriptyline-like); higher = stronger HSC inactivation (lipid re-accumulation), active = hit call of the paper. Particulars: 48 h.
The mark [1] stands for this setting: library stock concentration: 3.33 mM.
The mark [2] stands for this setting: library stock concentration: 10 mM.
Where [3] appears, read: library stock concentration: 1 mM.
The mark [4] stands for this setting: library stock concentration: 80 uM.
The mark [5] stands for this setting: library stock concentration: 400 uM.
Setting [6] is: library stock concentration: 2 mM.

SMILES strings stand for the structures. “And” between values parts separate entries of the source, which are not always exact repeats. Identical values can stand only once. Counter-ions that a name gives are not always drawn. Out of some 5,800 compounds screened, about 620 (11%) showed activity. Many of the other results were omitted from the sample, so actives are more common in it than they were. Unmarked numbers belong to inactive results.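 How the source made its calls: active = score above a cut-off or among the top three wells of a plate; in these data no inactive exceeds 0.85.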 Where only a bound is given, the exact number is not on record here.

Take `C[N+]1(C)[C@@H]2C[C@@H](OC(=O)C(O)(c3cccs3)c3cccs3)C[C@H]1[C@@H]1O[C@@H]12` [Tiotropium Bromide hydrate]: the “scaled lipid accumulation score” value reads like this: under setting [1], at most 0; under setting [2], at most 0.

As to `CCCCC[C@H]1C=C[C@@H]2[C@@H](CC=CCCCC(=O)O1)[C@@H](O)C[C@H]2O` [Prostaglandin F2.alpha. 1,15-lactone], the “scaled lipid accumulation score” value under setting [3] is at most 0.

`CCCCC/C=C/C=C1/C=CC(=O)[C@@H]1CCCCCCC(=O)O` [15-deoxy-.DELTA.12,14-Prostaglandin A1]: the “scaled lipid accumulation score” value under setting [3] was at most 0.

For the compound `CC(C)C[C@H](NC(=O)CNC(=O)c1cc(Cl)ccc1Cl)B1OC(=O)CC(CC(=O)O)(C(=O)O)O1` (stereo partly drawn), the “scaled lipid accumulation score” value runs as follows: under setting [1], at most 0; under setting [2], 0.118.

Take `OCC1OC(n2cnc3c(NC4CCCCC4)ncnc32)C(O)C1O` (stereo not drawn) [N6-Cyclohexyladenosine]: the “scaled lipid accumulation score” value under setting [2] was 0.037.

For the compound `Cc1cccc(CCN2CCC(C(=O)c3ccc(NS(C)(=O)=O)cc3)CC2)n1` [E-4031 dihydrochloride], the “scaled lipid accumulation score” value under setting [2] is at most 0.

In the case of `Cc1cccc(CCN2CCC(C(=O)c3ccc(NS(C)(=O)=O)cc3)CC2)n1`, the “scaled lipid accumulation score” value (library stock concentration: 9.9 mM) was 0.011.

As for `Fc1ccc(Cl)cc1-c1nc(Nc2ccncc2)c2nccnc2n1`, the “scaled lipid accumulation score” value under setting [2] is at most -0.001.

Take `O=C1C=CC(=O)C2=C1C1c3ccccc3C2c2ccccc21`: the “scaled lipid accumulation score” value under setting [2] is 0.953 (active).

Regarding `O=C1c2ccccc2C(=O)C1c1ccccc1` [Phenindione], the “scaled lipid accumulation score” value was at most 0. The “scaled lipid accumulation score” value under setting [1] is at most 0. Where the note is “library stock concentration: 9 mM”, the “scaled lipid accumulation score” value was 0.014. The “scaled lipid accumulation score” value under setting [2] is at most 0.

As for `CCCCCC(O)C=CC1C2CC(CO2)C1CCCCCCC(=O)O` (stereo not drawn) [9,11-methane-epoxy Prostaglandin F1.alpha.], under setting [3], the “scaled lipid accumulation score” value is 0.048.

For the compound `O=C(NC1CCN(CCCCC2(C(=O)NCC(F)(F)F)c3ccccc3-c3ccccc32)CC1)c1ccccc1-c1ccc(C(F)(F)F)cc1` [Lomitapide] [listing 1 of 2 here], under setting [2], the “scaled lipid accumulation score” value is at most 0.

Take `O=C(Nc1ccc2c(c1)CCN(Cc1ncn[nH]1)C2)c1ccccc1-c1ccc(C(F)(F)F)cc1`: under setting [2], the “scaled lipid accumulation score” value was at most 0.

Take `O=C(NC1CCN(CCCCC2(C(=O)NCC(F)(F)F)c3ccccc3-c3ccccc32)CC1)c1ccccc1-c1ccc(C(F)(F)F)cc1` [Lomitapide] [listing 2 of 2 here]: the “scaled lipid accumulation score” value under setting [1] is 1.05 (active).

As to `N[C@@H]1CCCN(c2c(/C=C3\SC(=O)NC3=O)cccc2-c2ccccc2)C1`, the “scaled lipid accumulation score” value runs as follows: under setting [4], at most 0; under setting [5], at most 0; under setting [6], 0.016; under setting [1], 0.072; under setting [2], 0.072 and 0.486.

In the case of `CC(C)(C)c1cc(O)c(C(C)(C)C)cc1O` [2,5-Ditertbutylhydroquinone], where the note is “library stock concentration: 22.5 mM”, the “scaled lipid accumulation score” value is 0.463.

Consider `CC(=O)OCC(=O)NCCCOc1cccc(CN2CCCCC2)c1` [Roxatidine acetate HCl], for which the “scaled lipid accumulation score” value (library stock concentration: 5.7 mM) was at most 0.

With `O=C(O)/C=C\C(=O)O.O=C(O)/C=C\C(=O)O.c1cc(CN2CCCCC2)cc(OCCCNc2nc3ccccc3s2)c1`, under setting [2], the “scaled lipid accumulation score” value was 1.03 (active).

For `O=C(O)/C=C\C(=O)O.O=C(O)/C=C\C(=O)O.c1cc(CN2CCCCC2)cc(OCCCNc2nc3ccccc3s2)c1` [Zolantidine dimaleate], under setting [2], the “scaled lipid accumulation score” value was 1.5 (active).

`O=C(O)Cc1cccc(OCCCN(Cc2cccc(C(F)(F)F)c2Cl)CC(c2ccccc2)c2ccccc2)c1`: the “scaled lipid accumulation score” value runs as follows: under setting [1], at most 0; under setting [2], 0.181.

Regarding `CC(=O)OCC(=O)NCCCOc1cccc(CN2CCCCC2)c1` [Roxatidine Acetate HCl], the “scaled lipid accumulation score” value is 0.032. The “scaled lipid accumulation score” value under setting [1] is at most 0. The “scaled lipid accumulation score” value under setting [2] is at most 0.

Take `CC(=O)OCC(=O)NCCCOc1cccc(CN2CCCCC2)c1`: the “scaled lipid accumulation score” value under setting [2] was at most 0.

In the case of `O=C(O)Cc1cccc(OCCCN(Cc2cccc(C(F)(F)F)c2Cl)CC(c2ccccc2)c2ccccc2)c1` [GW 3965 hydrochloride], the “scaled lipid accumulation score” value under setting [2] was at most -0.001.

For the compound `c1ccc2sc(N3CCN(Cc4ccc5c(c4)OCO5)CC3)nc2c1` [2-[1-(4-Piperonyl)piperazinyl]benzothiazole], under setting [2], the “scaled lipid accumulation score” value was at most 0.

`CCCCCCCCCCCCCCCCCC(=O)N[C@H]1CCOC1=O` [N-octadecanoyl-L-Homoserine lactone]: the “scaled lipid accumulation score” value under setting [3] was at most 0.

Take `CCCCN1C[C@H](O)[C@@H](O)[C@H](O)[C@H]1CO` [Miglustat]: the “scaled lipid accumulation score” value (library stock concentration: 9.1 mM) was at most 0.

On to `Nc1nc(Nc2ccccc2)nc2c1ncn2[C@@H]1O[C@H](CO)[C@@H](O)[C@H]1O`, for which the “scaled lipid accumulation score” value under setting [2] is at most 0.

As to `Cc1cc(-c2ccc(CC(=O)Nc3ccc(-c4cccnc4)cc3)cc2)ccn1`, the “scaled lipid accumulation score” value under setting [1] was 0.089 and the “scaled lipid accumulation score” value under setting [2] is 0.262.

On to `Cc1ccc(NC(=O)c2ccc(CN3CCN(C)CC3)cc2)cc1Nc1nccc(-c2cccnc2)n1`, for which the “scaled lipid accumulation score” value reads like this: under setting [5], 0.022; under setting [6], at most -0.005; under setting [2], 0.628.

Consider `Cc1ccc(NC(=O)c2ccc(CN3CCN(C)CC3)cc2)cc1Nc1nccc(-c2cccnc2)n1` [Imatinib Mesylate (STI571)], for which, under setting [1], the “scaled lipid accumulation score” value was 0.259.

With `Cc1ccc(NC(=O)c2ccc(CN3CCN(C)CC3)cc2)cc1Nc1nccc(-c2cccnc2)n1` [Imatinib], the “scaled lipid accumulation score” value by setting is: under setting [4], at most 0; under setting [5], at most 0; under setting [6], 0.049.

Regarding `Cc1ccc(NC(=O)c2ccc(CN3CCN(C)CC3)cc2)cc1Nc1nccc(-c2cccnc2)n1` [Imatinib (STI571)] [listing 1 of 2 here], the “scaled lipid accumulation score” value under setting [2] is 0.92 (active).

With `CS(=O)(=O)O.Cc1ccc(NC(=O)c2ccc(CN3CCN(C)CC3)cc2)cc1Nc1nccc(-c2cccnc2)n1`, the “scaled lipid accumulation score” value under setting [2] was 1.08 (active).

As to `CS(=O)(=O)O.Cc1ccc(NC(=O)c2ccc(CN3CCN(C)CC3)cc2)cc1Nc1nccc(-c2cccnc2)n1` [Imatinib Mesylate (STI571)], under setting [2], the “scaled lipid accumulation score” value is 1.1 (active).

Regarding `Cc1ccc(NC(=O)c2ccc(CN3CCN(C)CC3)cc2)cc1Nc1nccc(-c2cccnc2)n1` [Imatinib (STI571)] [listing 2 of 2 here], the “scaled lipid accumulation score” value under setting [1] was 0.133.

Turning to `CS(=O)(=O)O.Cc1ccc(NC(=O)c2ccc(CN3CCN(C)CC3)cc2)cc1Nc1nccc(-c2cccnc2)n1` [Imatinib], under setting [2], the “scaled lipid accumulation score” value is 0.969 (active).
